In PubChem BioAssay (NCI):
“And” between values parts separate entries of the source, which are not always exact repeats. Equal entries are not always repeated. About 83,000 compounds went through this panel and 20% of them were active in at least one assay; those are over-represented in the sample as a whole.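 Each cell line was grown in a 96-well plate and treated with one concentration of compound for 48 hours. Values below 10 were considered active.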 The source holds several records for some structures; these can differ, active in one and inactive in another. The source made the active and inactive calls.

What was measured:
Experiment in all cases: NCI-60 one-dose screen, 48 h (100 = growth as untreated, 0 = no growth, -100 = all killed)
NCI-H226 lung = details: 10 µM
NCI-H322M lung = details: 10 µM
HOP-62 NSCLC = details: 10 µM
A549/ATCC NSCLC = details: 10 µM
786-0 renal = details: 10 µM
COLO 205 colon = details: 10 µM
DU-145 prostate = details: 10 µM
SF-268 CNS = details: 10 µM
SF-295 CNS = details: 10 µM
SF-539 CNS = details: 10 µM
HCT-15 colon = details: 10 µM
SNB-75 CNS = details: 10 µM
SNB-19 CNS = details: 10 µM
U251 CNS = details: 10 µM
PC-3 prostate = details: 10 µM
EKVX NSCLC = details: 10 µM
UO-31 renal = details: 10 µM
ACHN renal = details: 10 µM
HL-60(TB) leukemia = details: 10 µM unless noted
CCRF-CEM leukemia = details: 10 µM

Measured: growth

CC1=C2C(=O)[C@](C)(CO)C=C2C(=O)[C@](C)(O)C12CC2
active: 786-0 renal 5.58% | COLO 205 colon -12.1% | DU-145 prostate 7.23% | SF-295 CNS 6.45% | SF-539 CNS 4.6% | HCT-15 colon -9.55% | U251 CNS 8.4% | UO-31 renal -20.7% | ACHN renal -21.9% | HL-60(TB) leukemia -21.6%
inactive: NCI-H226 lung 74.7% | NCI-H322M lung 61.6% | HOP-62 NSCLC 22% | A549/ATCC NSCLC 13.2% | SF-268 CNS 10.5% | SNB-75 CNS 38.9% | SNB-19 CNS 60.2% | PC-3 prostate 21.6% | EKVX NSCLC 64.7% | CCRF-CEM leukemia 13.9%

NC1CCc2cc(O)c(O)cc2C1 (centres undefined)
inactive: NCI-H226 lung 90.7% | NCI-H322M lung 98.6% | HOP-62 NSCLC 100% | A549/ATCC NSCLC 82.3% | 786-0 renal 84.7% | COLO 205 colon 80.7% | DU-145 prostate 94.3% | SF-268 CNS 104% | SF-295 CNS 95% | SF-539 CNS 94.8% | HCT-15 colon 41.8% | SNB-75 CNS 82.6% | SNB-19 CNS 98% | U251 CNS 79.6% | PC-3 prostate 76.1% | EKVX NSCLC 93.9% | UO-31 renal 85.1% | ACHN renal 96.9% | HL-60(TB) leukemia 32.9% | CCRF-CEM leukemia 48%

COc1cc(C)c(-c2ccc(OC)c(=O)cc2C)c(OC)c1OC
-7.85% (active) and 94.9% (inactive): SF-539 CNS
inactive: NCI-H226 lung 41.8% and 98.4% | NCI-H322M lung 46.5% and 104% | HOP-62 NSCLC 31.5% and 98.7% | A549/ATCC NSCLC 17.6% and 98.4% | 786-0 renal 37.8% and 101% | DU-145 prostate 13.3% and 104% | SF-268 CNS 37.5% and 103% | HCT-15 colon 12% and 101% | SNB-75 CNS 28.3% and 93.6% | SNB-19 CNS 20.1% and 96.6% | U251 CNS 11.9% and 104% | PC-3 prostate 19% and 95.8% | EKVX NSCLC 36.6% and 97.1% | UO-31 renal 47.5% and 88.6% | ACHN renal 31.9% and 105% | CCRF-CEM leukemia 10.1% and 96.8%
-29.2% (active) and 94.5% (inactive): COLO 205 colon
-24.6% (active) and 98.8% (inactive): HL-60(TB) leukemia
6.39% (active) and 100% (inactive): SF-295 CNS

CC1=C[C@H]2O[C@@H]3C[C@@H](O)[C@](C)([C@@]2(C)CC1)[C@@]31CO1
inactive: NCI-H226 lung 29.9% | NCI-H322M lung 24.9% | HOP-62 NSCLC 15.7% | A549/ATCC NSCLC 16.2% | 786-0 renal 24.1% | DU-145 prostate 19.4% | SF-268 CNS 29.3% | SF-295 CNS 27.2% | SF-539 CNS 23.9% | HCT-15 colon 20.8% | SNB-75 CNS 28.7% | SNB-19 CNS 18.9% | U251 CNS 15.4% | PC-3 prostate 31.5% | EKVX NSCLC 38.3% | UO-31 renal 16.7% | ACHN renal 22.2% | CCRF-CEM leukemia 13.8%
active: COLO 205 colon 3.33% | HL-60(TB) leukemia -20.9%

O=C(CCCc1ccc(N(CCCl)CCCl)cc1)OCc1ccccc1
inactive: NCI-H226 lung 90.3% | NCI-H322M lung 103% | HOP-62 NSCLC 84.2% | A549/ATCC NSCLC 78.9% | 786-0 renal 99% | COLO 205 colon 98% | DU-145 prostate 96.7% | SF-268 CNS 80.4% | SF-295 CNS 87.7% | SF-539 CNS 85.2% | HCT-15 colon 88.6% | SNB-75 CNS 84.9% | SNB-19 CNS 95.9% | U251 CNS 89.2% | PC-3 prostate 83.2% | EKVX NSCLC 101% | UO-31 renal 83.6% | ACHN renal 50.6% | HL-60(TB) leukemia 68.7% | CCRF-CEM leukemia 82.1%

CC1=C(CN(O)C(N)=O)C2=C(C)C3(CC3)[C@@](C)(O)C(=O)C2=C1
inactive: SNB-19 CNS 16.2% | CCRF-CEM leukemia 94.7%
active: NCI-H226 lung -46.8% | NCI-H322M lung 5.16% | HOP-62 NSCLC -9% | A549/ATCC NSCLC -8.35% | 786-0 renal -5.47% | COLO 205 colon -35.9% | DU-145 prostate -2.79% | SF-268 CNS -14.7% | SF-295 CNS -11.4% | SF-539 CNS -46.1% | HCT-15 colon 0.564% | SNB-75 CNS -52.8% | U251 CNS 4.97% | PC-3 prostate 2.36% | EKVX NSCLC -24.1% | UO-31 renal -31.8% | ACHN renal -14.4% | HL-60(TB) leukemia -28.2%

CC(C)(O)/C=C/C(=O)[C@](C)(O)[C@H]1[C@H](O)C[C@@]2(C)[C@H]3CC=C4[C@@H](C[C@H](O)C(=O)C4(C)C)[C@]3(C)C(=O)C[C@]12C
active: HOP-62 NSCLC 5.78% | 786-0 renal 1.91% | SF-268 CNS -3.28% | SF-295 CNS 7.51% | SF-539 CNS -31.5% | HCT-15 colon 7.53% | SNB-75 CNS -39.4% | SNB-19 CNS 8.14% | U251 CNS 0.229% | UO-31 renal -52.7% | ACHN renal -1.68% | HL-60(TB) leukemia -3.29% | CCRF-CEM leukemia 3.53%
inactive: NCI-H226 lung 12.7% | NCI-H322M lung 32.3% | A549/ATCC NSCLC 10.1% | COLO 205 colon 34.3% | DU-145 prostate 14% | PC-3 prostate 11.4% | EKVX NSCLC 18.4%

C/C=C/CC(C)C(O)[C@H](NC(=O)[C@@H]1CCCN1C(=O)C(C)(C)NC(=O)CCCCCCC)C(=O)N[C@@](C)(CC)C(=O)N[C@@H](CCC(N)=O)C(=O)N[C@H](CCC(N)=O)C(=O)NC(C)(C)C(=O)NC(C)(C)C(=O)N[C@@H](CCC(N)=O)C(=O)N[C@H](CC(C)C)C(=O)N[C@H](CO)CC(C)C (some centres undefined)
101% (inactive) and -17.8% (active): U251 CNS
94.8% (inactive) and -6.76% (active): HL-60(TB) leukemia
100% (inactive) and 5.16% (active): EKVX NSCLC
100% (inactive) and -45.7% (active): SF-539 CNS
109% (inactive) and -30.3% (active): SNB-75 CNS
105% (inactive) and 6.63% (active): NCI-H226 lung
98.8% (inactive) and -22.2% (active): SF-295 CNS
110% (inactive) and -35.4% (active): DU-145 prostate
inactive: NCI-H322M lung 108% and 70% | HOP-62 NSCLC 95.9% and 14.5% | A549/ATCC NSCLC 109% and 30% | 786-0 renal 103% and 39.8% | HCT-15 colon 100% and 22.1% | SNB-19 CNS 101% and 14% | PC-3 prostate 103% and 17.3% | UO-31 renal 96.7% and 16.1% | ACHN renal 103% and 32%
107% (inactive) and -8.99% (active): SF-268 CNS
103% (inactive) and -23.3% (active): CCRF-CEM leukemia
118% (inactive) and -46.4% (active): COLO 205 colon

C/C=C/CC(C)C(O)[C@H](NC(=O)[C@@H]1CCCN1C(=O)C(C)(C)NC(=O)CCCCCCCCC)C(=O)NC(C)(C)C(=O)N[C@@H](CCC(N)=O)C(=O)N[C@H](CCC(N)=O)C(=O)NC(C)(C)C(=O)NC(C)(C)C(=O)N[C@@H](CCC(N)=O)C(=O)N[C@H](CC(C)C)C(=O)N[C@H](CO)CC(C)C (some centres undefined)
15.8% (inactive) and -29.7% (active): PC-3 prostate
14.2% (inactive) and -83.8% (active): 786-0 renal
active: COLO 205 colon -82.7% and -41.1% | DU-145 prostate -71% and -43.1% | SF-268 CNS -14.2% and -46.2% | SF-295 CNS -20.9% and -75.3% | SF-539 CNS -33.1% and -100% | HCT-15 colon 4.12% and 4.44% | SNB-75 CNS -15.2% and -83.2% | U251 CNS 0.668% and -89.7% | HL-60(TB) leukemia -52.1% and -47.2% | CCRF-CEM leukemia -12.7% and -38.8%
14.5% (inactive) and -95.4% (active): SNB-19 CNS
inactive: A549/ATCC NSCLC 49.3% and 26.3%
43.7% (inactive) and -32% (active): ACHN renal
20.7% (inactive) and -41.7% (active): HOP-62 NSCLC
24.6% (inactive) and -36.3% (active): NCI-H226 lung
39.7% (inactive) and -38.5% (active): UO-31 renal
39.9% (inactive) and -7.7% (active): NCI-H322M lung
22.6% (inactive) and -41.8% (active): EKVX NSCLC

COc1cc2c(cc1OC)[C@@H]1N(CC2)C(=O)c2ccccc2[C@@]1(C)C(=O)O
inactive: NCI-H226 lung 111% | NCI-H322M lung 102% | HOP-62 NSCLC 108% | A549/ATCC NSCLC 111% | 786-0 renal 99.9% | COLO 205 colon 115% | DU-145 prostate 110% | SF-268 CNS 110% | SF-295 CNS 101% | SF-539 CNS 105% | HCT-15 colon 101% | SNB-75 CNS 108% | SNB-19 CNS 98.4% | U251 CNS 106% | PC-3 prostate 104% | EKVX NSCLC 103% | UO-31 renal 97.3% | ACHN renal 110% | HL-60(TB) leukemia 104% | CCRF-CEM leukemia 105%

CC1=C2C(=C[C@@](C)(COC(=O)c3ccc(S(=O)(=O)F)cc3)[C@@H]2O)C(=O)[C@](C)(O)C12CC2
active: NCI-H226 lung -24.4% | NCI-H322M lung -5.82% | HOP-62 NSCLC -17.7% | A549/ATCC NSCLC -11% | 786-0 renal -37.7% | COLO 205 colon -58.5% | DU-145 prostate -20.4% | SF-268 CNS -12% | SF-295 CNS -5.19% | SF-539 CNS -67.8% | HCT-15 colon -20.2% | SNB-75 CNS -51.6% | SNB-19 CNS 3.51% | U251 CNS 1.04% | PC-3 prostate -3.96% | EKVX NSCLC -4.53% | UO-31 renal -21.4% | ACHN renal 0.0222% | CCRF-CEM leukemia 9.59%
